Screening data as filed in PubChem BioAssay.
GLP-1R inv ag: acts as inverse agonist at human GLP-1 receptor. Potency, µM (highest dose often 38.3 µM), actives largely listed as inhibitors. AID 624417. 1.6% of 410,000 active. HEK293 GLP-1R CRE-luciferase, luminescence, 24 h; GLP-1R form is constitutively active; note: nearly all actives have a fitted effect of over 55% in size
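Cells are plated, allowed 12 hours at 37 deg C, then treated with compounds for 24 hr before luciferase detection reagent is added and luminescence is read after 12 min at room temperature. The HEK293 line carries constitutively active GLP-1R with a cAMP-responsive reporter.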
GLP1R ag: GLP-1 receptor (human) agonism; HEK293 GLP-1R CRE-luciferase, luminescence, 4-6 h; cells express a hypersensitive GLP-1R form; Potency, µM (titrated, usually from 45.6 µM), hits mostly activators; 0.007% of 380,000 active
GLS inhibitor: blocks human kidney-isoform glutaminase activity. O94925. GLS enzymatic activity, qHTS titration. Potency, µM (top dose mostly 45.5 µM), hits mostly inhibitors. 0.21% of 410,000 active
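Read-out is an Amplex red fluorescence increase coupled through glutamate oxidase and HRP, measured before and after 30 min room-temperature incubation. hKGA is in 45 mM KH2PO4 (pH 8.2) with 0.02% Tween-20; glutamine added as 1mM solution.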
KCNH2 WT inh: blocks the wildtype human KCNH2 potassium channel | activity change, % at 1.84 µM | 0.37% of 340,000 active | U2OS, BacMam KCNH2, thallium flux FluxOr; stronger effect = lower value | Q12809 | AID 720551;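 active = maximum activity change below -70%; inconclusive = maximum activity change between -70% and -50%; inactive = maximum activity change above -50%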
Target sequence (Q12809 whole entry, looked up): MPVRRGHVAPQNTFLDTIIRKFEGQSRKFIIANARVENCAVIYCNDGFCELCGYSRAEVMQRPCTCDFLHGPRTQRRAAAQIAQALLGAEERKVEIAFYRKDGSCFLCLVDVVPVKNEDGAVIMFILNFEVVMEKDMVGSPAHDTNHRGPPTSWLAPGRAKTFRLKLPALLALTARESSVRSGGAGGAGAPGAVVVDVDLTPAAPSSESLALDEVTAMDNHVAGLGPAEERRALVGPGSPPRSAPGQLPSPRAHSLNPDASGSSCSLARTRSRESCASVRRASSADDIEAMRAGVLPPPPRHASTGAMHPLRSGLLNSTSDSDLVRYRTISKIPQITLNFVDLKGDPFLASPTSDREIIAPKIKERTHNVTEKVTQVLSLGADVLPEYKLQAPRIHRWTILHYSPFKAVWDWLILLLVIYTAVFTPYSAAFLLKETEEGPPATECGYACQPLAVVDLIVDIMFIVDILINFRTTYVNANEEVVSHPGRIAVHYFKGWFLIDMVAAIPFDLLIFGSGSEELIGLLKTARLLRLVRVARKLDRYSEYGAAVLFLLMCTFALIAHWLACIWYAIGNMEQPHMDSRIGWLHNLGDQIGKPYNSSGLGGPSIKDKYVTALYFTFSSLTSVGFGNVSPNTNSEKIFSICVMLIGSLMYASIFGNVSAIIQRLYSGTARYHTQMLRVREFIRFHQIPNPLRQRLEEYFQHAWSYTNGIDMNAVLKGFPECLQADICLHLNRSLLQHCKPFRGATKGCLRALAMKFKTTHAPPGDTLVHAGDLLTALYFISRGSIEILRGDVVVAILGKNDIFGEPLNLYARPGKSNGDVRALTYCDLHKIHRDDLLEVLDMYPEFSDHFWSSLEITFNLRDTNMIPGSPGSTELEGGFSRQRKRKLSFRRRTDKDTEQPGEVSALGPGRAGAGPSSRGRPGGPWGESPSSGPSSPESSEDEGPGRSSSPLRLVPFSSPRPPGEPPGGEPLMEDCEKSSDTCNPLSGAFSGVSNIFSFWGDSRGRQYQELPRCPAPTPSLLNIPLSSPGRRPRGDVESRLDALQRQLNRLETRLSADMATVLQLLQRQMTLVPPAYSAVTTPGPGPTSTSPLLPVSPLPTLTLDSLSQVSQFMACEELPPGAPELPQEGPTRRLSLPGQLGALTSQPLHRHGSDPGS
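U2OS cells transduced with wild-type KCNH2 virus are loaded with FluxOr dye for 45 min, and thallium flux is measured in kinetic reads before and after stimulation buffer. Rate constants are normalized to DMSO controls.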
KCNH2 3.1 block: inhibitors of human KCNH2 3.1 potassium channel isoform | activity change, % (tested at about 1.8 µM) | U2OS KCNH2 3.1, thallium flux FluxOr; stronger effect = lower value | 0.95% of 340,000 active | AID 720553;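 active = maximum activity change below -70%; inconclusive = maximum activity change from -70% to -50%; inactive = maximum activity change above -50%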;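 note: thallium influx rate constant from kinetic fluorescence after stimulation buffer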
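We transduce U2OS cells with the mutant 3.1 virus, culture them overnight, load FluxOr with Red40 quencher for 45 min, then add stimulation buffer and read kinetically for 2 min to derive a normalized rate constant.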
HEK293 tox: cytotoxic in the GLP-1 receptor inverse agonist counter-screen. 0.13% of 410,000 active. HEK293 cAMP-luciferase reporter cells, luminescence, 24 h. Potency, µM (top dose mostly 38.3 µM), hits mostly inhibitors;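 note: loss of luciferase light is scored as toxicity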
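MLSMR compounds, 24 hr on cells at 37 deg C/5% CO2; luminescence after luciferase reagent (12 min RT). Inhibition counted as the undesired cytotoxic outcome.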
Of the large screens only hits and unclear results are named; the others gave an inactive call. Rows were chosen to be rich in hits. Some 2.8% of all compounds tested hit in one or more screens of this group. Unless noted, calls come from the whole dose curve; as a rule, active = well fitted curve in the direction sought with a large enough effect; inconclusive = small, poorly fitted or top-dose-only effect, or another doubt; inactive = no such curve, though single readings can be large; an effect the other way counts as inactive or inconclusive.

CN(CC(=O)Nc1ccc(Cl)cc1)c1ccc(S(=O)(=O)N2CCCCC2)cc1[N+](=O)[O-]	GLP-1R inv ag 10µM
O=C(NCCN1CCOCC1)c1sc2cc(Cl)ccc2c1Cl	none
COc1ccc(C2CC(c3ccc(F)cc3)=NN2c2ccccc2)cc1OC (configuration not stated)	GLP-1R inv ag 10µM
Cc1cc(C)c(NC(=O)C(C)n2nc(C)c3sc4ccccc4c3c2=O)c(C)c1 (configuration not stated)	none (no result: GLP1R ag, KCNH2 WT inh, KCNH2 3.1 block)
Clc1ccc(SCCCCN2CCNCC2)cc1	GLP-1R inv ag 1.78µM
O=S(=O)(Nc1ccc2c(c1)OCO2)c1ccc(Cl)cc1F	none
COc1ccc(OC)c2nc3c(C(=O)NCCN(C)C)cccc3nc12	GLP-1R inv ag inconclusive, HEK293 tox 7.1µM
CC(NC(=O)CCC(=O)NC(C)C1COc2ccccc2O1)C1COc2ccccc2O1 (configuration not stated)	GLP-1R inv ag 8.91µM
C/C1=C2N=C(/C=C3N=C(/C(C)=C4\[N-][C@@H]([C@H](CC(N)=O)[C@]4(C)CCC(=O)NC[C@@H](C)OP(=O)([O-])O[C@@H]4[C@@H](O)[C@H](n5cnc6cc(C)c(C)cc65)O[C@@H]4CO)[C@@]4(C)N=C1[C@H](CCC(N)=O)[C@@]4(C)CC(N)=O)[C@H](CCC(N)=O)C\3(C)C)[C@@H](CCC(N)=O)[C@@]/2(C)CC(N)=O.[CH3-].[Co+3]	none (no result: GLP-1R inv ag, KCNH2 WT inh, KCNH2 3.1 block, HEK293 tox)
O=C(Nc1ccc(C(=O)N2CCN(c3ccc(Cl)cc3)CC2)cc1)c1nsc2ccccc12	GLP-1R inv ag 6.3µM (no result: GLP1R ag, KCNH2 WT inh, KCNH2 3.1 block)
COc1cc(NC(=O)C2CCN(c3nc4ccccc4nc3C(F)(F)F)CC2)cc(OC)c1	none (no result: GLP1R ag, KCNH2 WT inh, KCNH2 3.1 block)
Cc1oc2c(c1C(=O)NCc1cccc(Br)c1)C1=NCCN1C=N2	none (no result: GLP1R ag, KCNH2 WT inh, KCNH2 3.1 block)
Cc1ccc(N2CC(NC(=O)c3ccc(S(=O)(=O)N(C)C)cc3)CC2=O)cc1C (configuration not stated)	none (no result: GLP1R ag, KCNH2 WT inh, KCNH2 3.1 block)
COc1cccc(CNC(=O)CC(c2ccc(F)cc2)N2Cc3ccccc3C2=O)c1 (configuration not stated)	GLP-1R inv ag inconclusive (no result: GLP1R ag, KCNH2 WT inh, KCNH2 3.1 block)
COc1ccc(S(=O)(=O)N2CCCCCC2)cc1N(C)S(=O)(=O)c1ccc(Cl)cc1	GLP-1R inv ag 10µM, KCNH2 3.1 block inconclusive
CCN1CCN(c2ccc(S(=O)(=O)N3CCCCC3)cc2NC(=O)COc2ccc(F)cc2Cl)CC1	GLP-1R inv ag inconclusive, KCNH2 3.1 block -79.9
COc1ccccc1N1CCN(C(=O)COc2cccc(C)c2C)CC1	GLP-1R inv ag 7.1µM
CC(C)c1ccc(CN(Cc2ccco2)c2cnc(S(C)(=O)=O)nc2C(=O)Nc2ccccc2)cc1	GLP-1R inv ag 5µM (no result: GLP1R ag, KCNH2 WT inh, KCNH2 3.1 block)
CC(Oc1ccccc1)C(=O)N1CCN=C1SCc1ccccc1F (configuration not stated)	GLP-1R inv ag 4µM
Cc1ccnc(NC(=O)c2oc3ccccc3c2C)c1	GLP-1R inv ag 11.2µM
COc1ccc(-c2cc(C(F)(F)F)nc(SCC(=O)N3CCCCC3)n2)cc1OC	none (no result: KCNH2 WT inh, KCNH2 3.1 block)
Cc1ccc(-c2nnn(CC(=O)N(Cc3ccco3)C(C(=O)NC(C)(C)C)c3ccc(C)o3)n2)o1 (configuration not stated)	GLP-1R inv ag 1.3µM
Cc1ccc(-c2cc(C(=O)N3CCN(c4ccccc4O)CC3)c3ccccc3n2)o1	GLP-1R inv ag inconclusive
CC(C)(C)c1ccc(Oc2cccc(C3CC(=O)C(C4NCCc5ccccc54)C(=O)C3n3cncn3)c2)cc1 (configuration not stated)	GLP-1R inv ag 6.3µM
CC(C)(C)c1ccc(C(=O)Nc2cccnc2)cc1	GLP-1R inv ag inconclusive
CCC(=O)N1c2ccc(S(=O)(=O)CCC(=O)Nc3ccc(Br)c(C)c3)cc2CC1C (configuration not stated)	GLP-1R inv ag inconclusive (no result: KCNH2 WT inh, KCNH2 3.1 block)
O=C(CN1CCN(C(=O)c2ccccc2)CC1)Nc1ncc(Br)cc1Br	KCNH2 3.1 block -85
CCOc1ccc(-c2[nH]ncc2-c2csc(C)n2)c(O)c1	none
C#CCOCCOCCOCCNc1nc(N2CCN(C(=O)CCCCCCCCCCNC(=O)[C@H]([C@@H](C)CC)n3cc(CCCCCN)nn3)CC2)nc(N2CCN(C(=O)CCCCCCCCCCNC(=O)[C@H](CCCCN)n3cc(CCCC(=O)O)nn3)CC2)n1	none
COCCNC(=O)CCn1c(=O)c2cc(OC)c(OC)cc2n(CC(=O)Nc2ccc(Cl)cc2F)c1=O	none (no result: GLP1R ag, KCNH2 WT inh, KCNH2 3.1 block)
O=C(Nc1cccnc1)c1ccc2snnc2c1	KCNH2 WT inh -151, KCNH2 3.1 block -125
O=C(CSc1nnnn1-c1cccc2c1CCCC2)N1CCCC1	GLP-1R inv ag inconclusive
Cc1cccc(C2=NN(c3ccccc3)[C@H](CO)[C@H]2c2ccc(Cl)cc2)c1	GLP-1R inv ag 10µM
O=C(CSc1ccc2ccccc2c1)NCCc1ccc(O)c(O)c1	GLS inhibitor 1.41µM
Cc1ccc2[nH]c3ccccc3c(=O)c2c1	none
CCCN1CCC(N2CCN(c3ccc([N+](=O)[O-])cc3)CC2)CC1	GLP-1R inv ag inconclusive, KCNH2 3.1 block -79
O=C(NC1CCCc2ccccc21)c1cncc(Br)c1 (configuration not stated)	KCNH2 3.1 block -71
CCN1C(=O)[C@H]2[C@@H](c3ccc(OC)cc3)N[C@]3(CCCN(Cc4ccc(C(F)(F)F)cc4)C3=O)[C@H]2C1=O	none
CCC(CC)C(=O)N(C)c1c(C)nc2c(OCc3cc(Cl)cc(Cl)c3)cccn12	GLP-1R inv ag 11.2µM (no result: KCNH2 WT inh, KCNH2 3.1 block)
CC(/C=C1\SC(=S)N(CCC(=O)Nc2ccccc2O)C1=O)=C\c1ccccc1	GLP-1R inv ag 5.6µM
Cc1ccc(NC(=O)C2CCC(CNS(=O)(=O)c3cccs3)CC2)cc1C (configuration not stated)	GLP-1R inv ag inconclusive (no result: GLP1R ag, KCNH2 WT inh, KCNH2 3.1 block)
CC[n+]1c(/C=C2/C=C(C)CC(C)(C)C2)sc2ccc(OC)cc21	GLP-1R inv ag inconclusive, KCNH2 WT inh -71, HEK293 tox inconclusive
COc1ccc(C(=O)/C(=C/c2cccs2)c2nc3ccccc3o2)cc1	GLP-1R inv ag 11.2µM
CCc1ccc(C2Sc3ccccc3NC3=C2C(=O)c2ccccc23)cc1 (configuration not stated)	GLP-1R inv ag inconclusive, HEK293 tox inconclusive (no result: GLP1R ag, KCNH2 WT inh, KCNH2 3.1 block)
O=C(Cc1ccccc1)Nc1ccccc1Sc1ccccc1	GLP-1R inv ag 11µM
CCCn1c2ccccc2c2cnn(CC(=O)NCC3CCN(Cc4ccc(F)cc4)CC3)c(=O)c21	none (no result: GLP1R ag, KCNH2 WT inh, KCNH2 3.1 block)
CC(C)(CNC(=O)c1sc2cc(Cl)ccc2c1Cl)N1CCOCC1	GLP-1R inv ag 10µM
Cc1cccc2c1Sc1ccc(Cl)cc1CC2N1CCNCC1 (configuration not stated)	GLP-1R inv ag inconclusive, HEK293 tox inconclusive
COc1ccccc1-c1cn[nH]c1-c1ccc(OCc2ccccc2)cc1O	GLP-1R inv ag inconclusive, HEK293 tox inconclusive
CCOc1ccc(C2=Nn3c(nnc3-c3ccccc3)SC2)cc1Cl	KCNH2 3.1 block -203
N=c1c(C(=O)NC2CCCCC2)cc2c(=O)n3ccccc3nc2n1CCc1ccccc1	KCNH2 WT inh inconclusive, KCNH2 3.1 block -79
COc1ccc(NC(=O)c2ccc(CN3CCN(c4ccccc4)CC3)cc2)cc1OC	none
CC(C)n1cc(CN2CCC(n3nccc3NC(=O)CCCc3ccccc3)CC2)cn1	none
